# Calls of active or inactive are those of the source. Where a call stands in place of a potency, no number is given. Calls come from the whole dose curve; as a rule, active = well fitted activation curve with a large enough effect; inconclusive = small, poorly fitted or top-dose-only effect; inactive = no such curve, though single readings can be large or run the other way.
# Assay: Counterscreen for Identifying a Potential Treatment of Ataxia-Telangiectasia: Hit Validation
# Conditions: cell-free AlphaLISA/AlphaScreen artifact counterscreen, PBS only, no cells; series mostly up to 76.9 µM
# Procedure, shortened: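 Without cells, compounds at up to 76.7 uM final were combined with premixed anti-pKAP1/anti-KAP1 AlphaLISA bead reagents, protease inhibitors and lysis buffer; signal read after 6 hr at 25C to flag assay-platform artifacts.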
row,Structure (SMILES),Potency
1,COc1ccc(C2/C=C\CN(S(=O)(=O)c3ccc4ccccc4c3)CC(=O)N2Cc2ccc(F)cc2)cc1 (centres undefined),inactive
2,CCOc1cccc(/C=C/c2ccc3cccc(O)c3n2)c1OC,inactive
3,CCN(CC)CCNC(=O)CCc1c(C)nc2c(c(C)nn2-c2ccc(C)cc2)c1C,inactive
4,O=C(Nc1ccc([N+](=O)[O-])cc1)c1cc2ccccc2nc1Cl,inactive
5,Cc1ccc(C)c(-n2c(SCC(=O)NC(C(=O)O)C(C)C)nnc2-c2cccc(Cl)c2)c1 (centres undefined),inactive
6,COc1ccccc1N1CCN(C(=O)c2cc(=O)c3c(C)cc(C)cc3o2)CC1,inactive
7,COc1ccccc1C1CCN(C(=O)c2ccc(Cl)cc2)CC1,inactive
8,CC(CCc1ccccc1)NC(=O)COC(=O)c1ccc(F)cc1 (centres undefined),inactive
9,CC(=O)NNC(=O)CN1C(=O)/C(=C/c2ccccc2)SC1=S,inactive
10,CCOC(=O)c1ccc(-n2c(C)nc3ccc(Br)cc3c2=O)cc1,inactive
11,O=c1c2cc(Br)ccc2nc(-c2ccccc2)n1O,inactive
12,Nc1ccc2ncccc2c1,inactive
13,Cc1ccc(C)c(-c2csc(Nc3ncccn3)n2)c1,inactive
14,O=C1C(Cl)=C(Nc2ccccc2)C(=O)c2ccccc21,inactive
15,O=C(O)c1ccc(-c2nc3ccccc3s2)o1,inactive
16,COc1ccccc1Nc1nc(NCCCN(C)C)nc(N)c1[N+](=O)[O-],inactive
17,Cc1ccc(-c2noc(CCC(=O)NC3CCN(Cc4ccccc4)CC3)n2)cc1,inactive
18,CCOC(=O)Cn1c(-c2ccccc2)cc(SC)c(C#N)c1=O,inactive
19,C/C=C\C=C/C(=O)Nc1cccc(C2=NOC3(C2)C[C@@H](C(N)=O)N(C(=O)COc2ccc(Cl)cc2)C3)c1 (some centres undefined),inactive

# From PubChem BioAssay AID493185 (National Center for Advancing Translational Sciences (NCATS), 2011)
